# TGFb inhibitor: qHTS for Inhibitors of TGF-b; Potency, µM (doses to about 46.1 µM), for the others: at the highest dose activity, negative = inhibition, usual class: inhibitors; HepG2 CAGA-GFP TGF-b/SMAD3 reporter, GFP fluorescence, 18 h; TGF-beta stimulated, 500 pg/mL final; 410,000 compounds, 1.2% hits; note: % is set by controls: 0 for no effect and ±100 for the full control effect; nearly all actives have a fitted effect of over 65% in size
#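 Inhibition of TGF-beta-driven CAGA-GFP reporter expression in HEPG2 cells is measured by cellular GFP fluorescence after 18 h stimulation with 500 pg/mL recombinant TGF-beta in 1% FBS medium at 37 degrees C.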
# ATXN viability: Viability Counterscreen for Primary qHTS for Inhibitors of ATXN expression. S2 cells (HEK-293 line with an ATXN2-luciferase reporter) viability, CellTiter-Fluor protease fluorescence, 24 h. Potency, µM (series often up to 56.7 µM), hits mostly cytotoxic. 400,000 compounds, 0.49% hits. AID 651635, 2014; note: nearly all actives have a fitted effect of over 40% in size
# HTT ATP protect: qHTS Multiplex Assay to Identify Dual Action Probes in a Cell Model of Huntington: Cytoprotection (ATP) | PC12 HTT-Q103 induced, cytoprotection, ATP luminescence, 40 h | Potency, µM (highest dose often 56.4 µM), without a hit: cytoprotection (ATP increase), hits mostly activators | 230,000 compounds, 0.14% hits; note: % of control where 0% means no effect; nearly all actives have a fitted effect of over 45% in size
#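 Cells were plated at 1500 per well in phenol red-free DMEM with 5% equine and 5% calf serum. Tebufenozide (100 nM final) and compounds were added, then ATPlite reagent, and luminescence was read.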
# HepG2 tox: qHTS for Inhibitors of TGF-b: Cytotox Counterscreen | HepG2 CAGA-GFP viability, ATP luminescence, 18 h | Potency, µM (doses to about 46.1 µM), without a hit: at the highest dose activity change, negative = cytotoxicity, usual class: cytotoxic | 410,000 compounds, 0.76% hits | AID 588856, 2011
#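 HepG2 CAGA-GFP cells (1000/well, DMEM with 1% FBS) received compound, then TGF-beta at 500 pg/mL final, and were incubated 18 hours at 37 degrees C. Viability was read by CellTiter-Glo luminescence. Media-only wells were set as complete cell-killing and DMSO as no toxicity.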
# HttQ103 aggreg: qHTS Multiplex Assay to Identify Dual Action Probes in a Cell Model of Huntington: Aggregate Formation (GFP); PC12 HttQ103-GFP aggregates, Acumen cytometry, 40 h; 220,000 compounds, 1.1% hits; Potency, µM (top dose mostly 46.1 µM), without a hit: top-dose activity change, negative = inhibition, actives largely listed as inhibitors; note: % is set by controls: 0 for no effect and ±100 for the full control effect; nearly all actives have a fitted effect of over 60% in size
#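 PC12 cells stably carrying ecdysone-inducible HTT exon 1 Q103–GFP were induced with tebufenozide (100 nM final) and treated with library compounds in titration. GFP aggregates in lysates were counted by laser scanning cytometry.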
# ATXN2 expr inh: Primary qHTS for Inhibitors of ATXN expression | HEK-293 ATXN2-luciferase reporter, luminescence, 24 h | Potency, µM (top dose mostly 57 µM), for the others: at the top dose activity change, negative = inhibition, usual class: inhibitors | 360,000 compounds, 0.72% hits; note: % is set by controls: 0 for no effect and ±100 for the full control effect; nearly all actives have a fitted effect of over 55% in size
#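 ATXN2-luciferase reporter cells (luciferase flanked by upstream and downstream ATXN2 gene portions) were treated 24 h at 37 °C with compounds at up to 57 uM. SteadyGlo luminescence gave expression; GF-AFC fluorescence gave viability.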
# An asterisk follows results filed as active; i = inactive; ? = inconclusive; · = not tested or not shown; ! = not active in a repeat; [ ] = dose if it differs, or a comment. Only some compounds are listed: those with a hit (about 2.8% of all), similar ones and a draw of the others. Calls come from the whole dose curve; as a rule, active = well fitted curve in the direction sought with a large enough effect; inconclusive = small, poorly fitted or top-dose-only effect, or another doubt; inactive = no such curve, though single readings can be large; an effect the other way counts as inactive or inconclusive. Potency is the fitted concentration of half-maximal effect.
SMILES,TGFb inhibitor,ATXN viability,HTT ATP protect,HepG2 tox,HttQ103 aggreg,ATXN2 expr inh
CCCCCCC1=Cc2cc(OC)c(OC)cc2C(C2(C(=O)OCC)CCCC2=O)O1 (stereo not drawn),·,·,-16%[10 µM],·,·,·
COc1ccc(OCc2nn3c(Cn4cnc5ccccc54)nnc3s2)cc1,?,i,-31%,-27%,25µM*,-24%
COc1ccc(OC)c(NC(=O)c2cnc(Nc3ccc(C)c(Cl)c3)c3ccccc23)c1,-19%,·,·,1%,·,5%
O=C(O)[C@H]([C@H]1NCCS1)N1Cc2ccccc2C1,·,·,3%[10 µM],·,·,·
COc1ccc(NC(=O)c2nn(C)c3c2CSc2ccc(C)cc2-3)cc1OC,-27%,i,·,11µM*,·,-34%
Cc1ccc(C)c(N2CCN(CCCNC(=O)Cn3cccc3C(=O)c3ccccc3C)CC2)c1,?,?,-52%,-80%,16µM*,?
COc1ccc(Cc2nnc(SCc3ccc([N+](=O)[O-])cc3)o2)cc1,1%,i,·,-38%,7.1µM*,10%
CCSC(N)=Nc1ccc(C(F)(F)F)cc1,·,·,0%[1.9 µM],·,·,·
COc1cc(OC)c(/C=C/c2cc3c4ccccc4ccc3[n+](C)c2)c(OC)c1,-4%,·,·,-20%,·,·
CC(=O)Nc1cc([N+](=O)[O-])cc(NC(C)=O)c1NC(C)=O,23%,·,·,0%,·,·
CC(C)CCC(CCNCc1ccccn1)c1ccc2c(c1)OCO2 (stereo not drawn),?,?,·,16µM*,·,·
Cn1c(SCC(=O)NCc2ccco2)nnc1-c1cccc(NC(=O)c2ccccc2)c1,-8%,·,·,-24%,·,·
CC(=O)[C@@]1(O)CC[C@@H]2[C@@H]3CCC4=CC(=O)CC[C@@]4(C)[C@H]3CC[C@]21C,·,·,-1%[1.9 µM],·,·,·
Cc1ccc(S(=O)(=O)O[C@H]2C[C@@H](C(C)(C)C)CC[C@@H]2c2ccccc2)cc1,·,·,10%[10 µM],·,·,·
COc1cc(Br)cc(/C=N/NC(=O)Cc2ccccc2)c1O,10µM*,·,·,-66%,·,?
COC(=O)[C@H]1O[C@@H](c2cc(OC)c(C)c(OC)c2OCc2ccccc2)[C@H](C)[C@@H]2O[C@]12C,·,·,33%,·,·,·
c1ccc(CNCCC(Cc2ccccc2)c2ccco2)cc1 (stereo not drawn),20µM*,i,3%[10 µM],1%,-5%[9.22 µM],-4%
C/C(=C\C[Si](C)(C)C)CC[C@H](O)C1=CCCCC1=O,·,·,-23%,·,·,·
CCOC(=O)c1nn(-c2ccccc2)c(=O)c2c(NC(C)=O)scc12,2%,i,-18%,3.2µM*,3%,-24%
C=CCN1c2ccccc2[C@]23C[C@@H](C(=O)OC)N(S(=O)(=O)CCCC)C2=NC(C(=O)OC)=C(C(=O)OC)[C@H]13,·,·,20%[10 µM],·,·,·
CCCCN(CC)S(=O)(=O)c1cccc2cccnc12,·,·,15%,·,·,·
COc1cccc(-n2nnnc2S(C)(=O)=O)c1,?,28µM*,-120%,-101%,2.5µM*,?
CCCn1c(CN(C)Cc2ccccc2)nc2c1c(=O)n(C)c(=O)n2C,0%,i,10%[10 µM],-12%,22µM*,-21%
C=C[C@]1(C)C[C@@H](OC(=O)CO)[C@]2(C)[C@H](C)CC[C@]3(CCC(=O)[C@H]32)[C@@H](C)[C@@H]1O,·,i,·,·,·,·
Cc1ccccc1C(=O)N1CCN(c2ccc(NC(=O)c3ccc4c(c3)OCCO4)cc2)CC1,-7%,?,·,-12%,·,28µM*
SMILES,TGFb inhibitor,ATXN viability,HTT ATP protect,HepG2 tox,HttQ103 aggreg,ATXN2 expr inh
CCOC(=O)C1OC1C(=O)NC(CC(C)C)C(=O)NCCC(C)C (stereo not drawn),·,·,-4%,·,·,·
CC(C)C[C@H]1CNC(=S)N1CC1CCCN1C[C@H](CC(C)C)N1C[C@H](Cc2ccc(O)cc2)N(CC2CCCCCC2)C1=S (stereo partly drawn),?,?,·,-54%,·,?
O=C([C@@H]1CC=C[C@@H]2CCN(C3CC3)C(=O)[C@@H]21)N1CCOCC1,32%,·,·,3%,·,·
Cc1ccccc1Nc1nc(N)c2ccccc2n1,-9%,i,-47%[10 µM],11µM*,-11%[9.22 µM],-2%
Cc1cc(NC(=O)c2ccccc2)sc1C,1%,i,-63%,8.9µM*,-22%,101%
Cc1nc2sccn2c1-c1csc(NCc2ccccc2)n1,?,i,-79%,-27%,7.1µM*,6%
NS(=O)(=O)c1ccc(N2CCCCS2(=O)=O)cc1,·,i,·,·,·,-17%
C[C@H]1CN([C@@H](C)CO)C(=O)Cc2cc(NC(=O)C3CC3)ccc2O[C@H]1CN(C)Cc1ccc(C(=O)O)cc1,3%,i,·,-4%,·,-4%
COCCN1C(=O)c2[nH]nc(-c3ccccc3O)c2C1c1ccc(OC)cc1 (stereo not drawn),5%,i,16%[10 µM],6%,17%[9.22 µM],1%
Cc1oc(-c2ccc(Cl)cc2)nc1CS(=O)CC(=O)N1CCN(c2cccc(C(F)(F)F)c2)CC1 (stereo not drawn),8.9µM*,·,·,20µM*,·,·
CCC(C)NC(=S)N1CCN(Cc2ccccc2)CC1 (stereo not drawn),-18%,i,·,-3%,0.56µM*,0%
COc1cccc(N2CCN(C(=O)CC(C)(C)CC3=NS(=O)(=O)c4ccccc4N3)CC2)c1,2%,i,·,-5%,·,?
Cc1ccc(/C=N/Nc2cc(C)nc(NCc3ccccc3)n2)cc1,?,i,-14%[10 µM],13µM*,-3%[9.22 µM],-30%
O=c1[nH]c2ccccc2n1CCCN1CCN(C(c2ccccc2)c2ccccc2)CC1,·,?,?,·,-10%,32µM*
